Laboratory results published in ChEMBL document CHEMBL3988442, “University of Dundee, Small-Polar-MMV Screening Library” (2021).
For some assays here: Results with a measured potency or affinity are listed apart.

What was measured:
Design in all cases: scale not given: direction of the effect not stated beside the values
[1] = biological target: Protein translocase subunit SecA (Escherichia coli (strain K12)) (UniProt P10408); assay: Assay to Identify E. coli SecA ATPase Inhibitors; type: functional; settings: 30 µM
Sequence of Protein translocase subunit SecA (Escherichia coli (strain K12)) (P10408 whole entry): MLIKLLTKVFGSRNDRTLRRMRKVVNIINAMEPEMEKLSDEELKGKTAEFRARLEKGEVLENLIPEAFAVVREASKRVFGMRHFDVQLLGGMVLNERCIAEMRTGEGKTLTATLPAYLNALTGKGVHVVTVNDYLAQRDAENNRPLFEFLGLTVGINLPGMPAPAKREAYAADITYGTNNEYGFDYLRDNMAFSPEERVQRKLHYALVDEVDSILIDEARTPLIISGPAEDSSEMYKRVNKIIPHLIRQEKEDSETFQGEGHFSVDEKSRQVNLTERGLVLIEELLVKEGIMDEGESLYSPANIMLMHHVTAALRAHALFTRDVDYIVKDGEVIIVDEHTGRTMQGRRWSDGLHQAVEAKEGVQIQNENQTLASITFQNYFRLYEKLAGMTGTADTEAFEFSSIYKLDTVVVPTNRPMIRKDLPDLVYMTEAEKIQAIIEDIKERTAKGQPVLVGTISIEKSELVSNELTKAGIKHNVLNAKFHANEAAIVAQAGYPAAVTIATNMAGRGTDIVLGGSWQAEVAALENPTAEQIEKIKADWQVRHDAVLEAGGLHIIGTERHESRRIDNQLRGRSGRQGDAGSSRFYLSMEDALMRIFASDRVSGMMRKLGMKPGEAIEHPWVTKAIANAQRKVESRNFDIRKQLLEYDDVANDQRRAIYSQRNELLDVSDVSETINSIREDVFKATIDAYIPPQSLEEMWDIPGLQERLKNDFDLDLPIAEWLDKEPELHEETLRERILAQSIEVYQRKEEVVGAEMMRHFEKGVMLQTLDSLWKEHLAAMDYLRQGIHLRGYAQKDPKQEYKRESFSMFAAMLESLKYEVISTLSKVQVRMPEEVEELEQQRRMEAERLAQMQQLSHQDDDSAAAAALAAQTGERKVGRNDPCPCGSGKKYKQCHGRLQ

[2] = biological target: T1, Ubiquitin-activating enzyme e1, putative (Leishmania donovani (strain BPK282A1)) (UniProt E9BSI1); assay: Leishmania donovani Ubiquitin Activating Enzyme (LdE1); type: functional; settings: 30 µM
T1 sequence (whole entry): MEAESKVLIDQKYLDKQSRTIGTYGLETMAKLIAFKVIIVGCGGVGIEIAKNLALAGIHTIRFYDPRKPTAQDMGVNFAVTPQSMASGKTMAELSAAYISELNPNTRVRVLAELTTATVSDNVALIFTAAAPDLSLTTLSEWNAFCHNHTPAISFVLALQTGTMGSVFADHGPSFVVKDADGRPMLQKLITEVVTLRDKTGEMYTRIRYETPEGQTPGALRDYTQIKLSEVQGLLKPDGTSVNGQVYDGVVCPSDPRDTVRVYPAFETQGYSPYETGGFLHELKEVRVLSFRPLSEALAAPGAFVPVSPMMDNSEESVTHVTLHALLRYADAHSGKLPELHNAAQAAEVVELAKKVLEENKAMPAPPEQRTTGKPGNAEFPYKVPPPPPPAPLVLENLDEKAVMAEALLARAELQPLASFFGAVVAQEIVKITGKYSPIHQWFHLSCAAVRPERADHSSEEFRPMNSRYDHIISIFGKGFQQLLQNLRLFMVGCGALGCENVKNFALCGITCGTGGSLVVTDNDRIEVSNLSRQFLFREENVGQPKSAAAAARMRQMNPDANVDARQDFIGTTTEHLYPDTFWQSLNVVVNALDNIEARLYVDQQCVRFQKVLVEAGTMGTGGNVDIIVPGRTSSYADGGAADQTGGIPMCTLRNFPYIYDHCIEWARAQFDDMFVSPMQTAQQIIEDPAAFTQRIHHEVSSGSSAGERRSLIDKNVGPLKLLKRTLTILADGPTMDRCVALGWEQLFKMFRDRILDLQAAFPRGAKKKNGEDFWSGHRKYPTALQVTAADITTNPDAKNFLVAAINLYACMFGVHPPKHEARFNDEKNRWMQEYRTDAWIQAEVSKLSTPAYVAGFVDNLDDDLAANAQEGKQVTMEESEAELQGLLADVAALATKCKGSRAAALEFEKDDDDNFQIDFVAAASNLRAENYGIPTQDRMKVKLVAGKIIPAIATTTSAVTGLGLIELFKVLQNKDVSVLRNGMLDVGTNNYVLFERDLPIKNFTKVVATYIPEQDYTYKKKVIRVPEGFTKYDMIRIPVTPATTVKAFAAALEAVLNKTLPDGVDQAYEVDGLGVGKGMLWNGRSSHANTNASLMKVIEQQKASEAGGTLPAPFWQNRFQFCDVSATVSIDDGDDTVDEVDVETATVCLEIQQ

[3] = biological target: AMP-activated protein kinase, AMPK (Homo sapiens) (UniProt P54646+O43741+P54619+Q9UGJ0+Q9Y478+Q13131+Q9UGI9); assay: AMP-dependent Kinase enzyme assay. An in vitro enzyme assay that detects ADP turnover that is directly proportional to AMPK activity. This uses naive AMPK that is activated during the assay with MK-8722; type: functional; settings: 30 µM
[4] = biological target: Sialic acid-binding Ig-like lectin 9 (Homo sapiens) (UniProt Q9Y336); assay: Hs-Siglec9 ALPHAscreen SOP 20170721; settings: 10 µM
Sequence of Sialic acid-binding Ig-like lectin 9 (Homo sapiens) (Q9Y336 whole entry): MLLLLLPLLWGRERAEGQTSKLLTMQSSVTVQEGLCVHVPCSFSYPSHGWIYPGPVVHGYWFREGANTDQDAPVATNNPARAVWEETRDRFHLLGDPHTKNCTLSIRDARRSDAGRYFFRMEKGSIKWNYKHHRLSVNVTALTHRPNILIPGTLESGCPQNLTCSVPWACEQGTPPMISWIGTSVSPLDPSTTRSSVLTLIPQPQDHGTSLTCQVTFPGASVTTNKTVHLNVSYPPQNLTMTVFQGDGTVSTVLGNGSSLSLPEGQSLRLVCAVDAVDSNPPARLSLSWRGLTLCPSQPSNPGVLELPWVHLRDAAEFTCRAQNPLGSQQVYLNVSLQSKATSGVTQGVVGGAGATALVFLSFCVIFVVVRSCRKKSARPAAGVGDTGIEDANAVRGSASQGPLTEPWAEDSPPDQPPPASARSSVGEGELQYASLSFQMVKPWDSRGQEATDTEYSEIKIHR

Trypanosoma cruzi = assay: Trypanosoma cruzi phosphomannomutase and mannose-1-phosphate guanylyltransferase assay; type: functional; settings: 10 µM
[5] = biological target: T2, Arginase-2, mitochondrial (Homo sapiens) (UniProt P78540); assay: in vitro enzyme assay to detect the production of urea directly proportional to the activity of Arginase II; type: functional; settings: 33.3 µM; further: in the data most compounds retested in dose-response had high values
T2 sequence (whole entry): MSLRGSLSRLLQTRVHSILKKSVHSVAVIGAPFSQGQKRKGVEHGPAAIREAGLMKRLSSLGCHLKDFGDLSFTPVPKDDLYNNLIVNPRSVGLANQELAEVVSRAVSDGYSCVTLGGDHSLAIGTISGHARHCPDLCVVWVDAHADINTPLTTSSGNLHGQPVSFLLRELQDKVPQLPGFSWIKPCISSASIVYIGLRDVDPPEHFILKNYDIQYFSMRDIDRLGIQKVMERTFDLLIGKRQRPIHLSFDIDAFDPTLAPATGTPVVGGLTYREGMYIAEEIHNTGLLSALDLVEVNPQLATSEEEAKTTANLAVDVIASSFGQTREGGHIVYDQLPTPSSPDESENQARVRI

[6] = biological target: T3, Proteasome subunit beta (Trypanosoma cruzi) (UniProt O96673); assay: Trypanosoma cruzi proteasome chymotrypsin-like activity (TcProtChymo) assay.; further: in the data most compounds retested in dose-response had high values; type: functional; settings: 9.37 µM
T3 sequence (whole entry): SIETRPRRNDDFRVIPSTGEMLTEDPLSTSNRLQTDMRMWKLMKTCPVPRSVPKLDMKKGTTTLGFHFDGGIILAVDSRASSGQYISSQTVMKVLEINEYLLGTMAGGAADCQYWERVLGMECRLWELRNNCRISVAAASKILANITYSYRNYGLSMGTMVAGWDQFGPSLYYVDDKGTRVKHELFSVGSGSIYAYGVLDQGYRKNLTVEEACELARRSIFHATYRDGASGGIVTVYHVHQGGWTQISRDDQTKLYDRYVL

Homo sapiens = species: Homo sapiens; assay: To identify inhibition of the IFN signalling (Jak-Stat) pathway via expression of an eGFP reporter gene under the control of an IFN-stimulated response element (ISRE) containing MxA promoter.; type: functional; settings: 30 µM
[7] = biological target: T4, Tyrosyl-tRNA synthetase, putative (Trypanosoma cruzi (strain CL Brener)) (UniProt Q4DSP6); assay: Trypanosoma cruzi tyrosyl tRNA synthetase (TcYRS) _High Tyrosine SOP; type: functional; settings: 30 µM; further: in the data most compounds retested in dose-response had high values
T4 sequence (whole entry): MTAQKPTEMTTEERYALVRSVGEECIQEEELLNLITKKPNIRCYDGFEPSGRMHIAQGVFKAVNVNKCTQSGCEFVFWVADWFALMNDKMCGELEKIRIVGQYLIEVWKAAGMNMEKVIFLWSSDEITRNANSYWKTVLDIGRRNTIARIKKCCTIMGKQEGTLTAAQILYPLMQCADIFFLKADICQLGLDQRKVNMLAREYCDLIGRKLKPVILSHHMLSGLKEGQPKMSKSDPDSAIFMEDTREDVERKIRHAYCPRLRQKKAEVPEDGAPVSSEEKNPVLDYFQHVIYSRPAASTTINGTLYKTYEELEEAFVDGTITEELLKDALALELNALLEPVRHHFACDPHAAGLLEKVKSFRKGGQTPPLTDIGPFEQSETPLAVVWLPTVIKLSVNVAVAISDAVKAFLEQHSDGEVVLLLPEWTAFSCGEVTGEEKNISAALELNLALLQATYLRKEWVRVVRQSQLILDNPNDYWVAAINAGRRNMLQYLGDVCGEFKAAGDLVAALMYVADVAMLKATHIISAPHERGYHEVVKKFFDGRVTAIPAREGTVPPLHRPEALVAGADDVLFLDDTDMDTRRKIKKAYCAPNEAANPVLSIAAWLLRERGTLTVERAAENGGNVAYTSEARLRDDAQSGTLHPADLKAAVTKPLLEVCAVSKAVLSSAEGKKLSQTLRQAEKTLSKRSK

[8] = biological target: T4, Tyrosyl-tRNA synthetase, putative (Trypanosoma cruzi (strain CL Brener)); assay: Trypanosoma cruzi tyrosyl tRNA synthetase (TcYRS) SOP; type: functional; settings: 30 µM
[9] = biological target: Chromo domain-containing protein 1 (Saccharomyces cerevisiae (strain ATCC 204508 / S288c) (Baker's yeast)) (UniProt P32657); assay: ScCHD-1 Enzyme Inhibition Assay; type: functional; settings: 30 µM; further: in the data most compounds retested in dose-response had high values
Sequence of Chromo domain-containing protein 1 (Saccharomyces cerevisiae (strain ATCC 204508 / S288c) (Baker's yeast)) (P32657 whole entry, the tested form may be a part): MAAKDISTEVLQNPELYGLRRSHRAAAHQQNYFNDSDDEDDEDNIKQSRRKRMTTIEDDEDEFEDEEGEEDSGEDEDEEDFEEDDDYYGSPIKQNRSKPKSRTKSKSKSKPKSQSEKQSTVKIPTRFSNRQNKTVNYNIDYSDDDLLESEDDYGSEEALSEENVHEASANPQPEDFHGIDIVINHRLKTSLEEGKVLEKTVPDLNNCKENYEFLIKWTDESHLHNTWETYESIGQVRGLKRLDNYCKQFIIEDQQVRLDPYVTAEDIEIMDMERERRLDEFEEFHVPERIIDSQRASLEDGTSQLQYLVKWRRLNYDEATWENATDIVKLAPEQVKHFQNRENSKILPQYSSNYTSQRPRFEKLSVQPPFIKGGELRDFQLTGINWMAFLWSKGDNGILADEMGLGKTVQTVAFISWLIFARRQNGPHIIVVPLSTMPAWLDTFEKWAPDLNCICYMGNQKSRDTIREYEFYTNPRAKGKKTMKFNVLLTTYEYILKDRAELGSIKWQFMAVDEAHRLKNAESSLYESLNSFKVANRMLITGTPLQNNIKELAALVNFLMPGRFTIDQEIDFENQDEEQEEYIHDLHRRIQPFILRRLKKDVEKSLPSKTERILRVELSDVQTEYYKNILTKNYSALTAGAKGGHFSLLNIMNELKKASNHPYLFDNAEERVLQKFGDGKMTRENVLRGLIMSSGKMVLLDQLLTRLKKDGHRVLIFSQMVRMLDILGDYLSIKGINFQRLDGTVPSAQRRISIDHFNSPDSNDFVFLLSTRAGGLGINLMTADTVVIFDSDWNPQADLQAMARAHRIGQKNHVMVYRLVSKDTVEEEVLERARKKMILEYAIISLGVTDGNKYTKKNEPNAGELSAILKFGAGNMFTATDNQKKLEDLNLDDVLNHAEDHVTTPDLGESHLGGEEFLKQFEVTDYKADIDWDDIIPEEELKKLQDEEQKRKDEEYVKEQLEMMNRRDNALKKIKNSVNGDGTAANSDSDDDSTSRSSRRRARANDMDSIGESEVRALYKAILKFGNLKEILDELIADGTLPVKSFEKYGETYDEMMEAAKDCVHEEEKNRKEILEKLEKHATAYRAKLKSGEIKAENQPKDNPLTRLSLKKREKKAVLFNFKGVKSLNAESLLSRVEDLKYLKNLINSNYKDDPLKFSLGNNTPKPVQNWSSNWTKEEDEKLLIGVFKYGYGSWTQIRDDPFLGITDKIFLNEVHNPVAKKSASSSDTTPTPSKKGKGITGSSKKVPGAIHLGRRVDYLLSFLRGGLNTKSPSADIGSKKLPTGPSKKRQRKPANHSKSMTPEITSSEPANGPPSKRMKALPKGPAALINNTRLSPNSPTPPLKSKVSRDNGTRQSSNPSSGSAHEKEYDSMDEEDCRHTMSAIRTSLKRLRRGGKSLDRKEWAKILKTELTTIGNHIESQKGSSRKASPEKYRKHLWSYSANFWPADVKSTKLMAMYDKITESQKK

Row | SMILES | Percent Effect [1] [%] | Percent Effect [2] [%] | Percent Effect [3] [%] | Percent Effect [4] [%] | Percent Effect (Trypanosoma cruzi) [%] | Percent Effect [5] [%] | Percent Effect [6] [%] | Percent Effect (Homo sapiens) [%] | Percent Effect [7] [%] | Percent Effect [8] [%] | Percent Effect [9] [%]
1 | COC(=O)CCN1CCCC1c1cccc2c1OCCO2 (stereo not given) | -3.03 | -2.67 | -0.184 | 36 | -0.682 | -2.6 | -1.92 | 5.8 | 3.83 | 3.7 | 3.53
2 | Cn1cc(C[C@H]2[C@H](N3CCOCC3)CCN2C(=O)c2ccco2)cn1 | -7.84 | 5.33 | 7.06 | -0.822 | -7.09 | -0.699 | 7.49 | 21.2 | 2.13 | 6.41 | -4.64
3 | CCn1cc(N)c(C(=O)NCc2cnn(C)c2)n1 | -3.38 | 5.2 | 2.98 | 0.256 | -1.48 | -8.28 | 9.48 | -5.92 | 6.45 | 11.1 | 1.02
4 | Cc1noc(C)c1CN1CCN(Cc2nccn2C)C(C)C1 (stereo not given) | 0.213 | 10.1 | -9.19 | 2.86 | -10.1 | 5.7 | 5.65 | 18.5 | -0.493 | 11.4 | -5.78
5 | COc1ccc(C2=CCN(C(=O)CN(C)CC(N)=O)CC2)cc1 | -1.62 | 5.06 | 0.216 | -0.305 | -19.4 | 6.46 | 9.42 | 16.9 | 3.45 | 8.86 | -6.22
6 | CC(C)c1cc(NC(=O)CN2CCc3c(nc(C(C)C)n3C)C2)on1 | -0.514 | 0 | -3.17 | 8.75 | 2.62 | -4.98 | 17.9 | 12 | 5.83 | 9.76 | -7.27
7 | c1ccc(CN2CCc3ncnc(-c4ccsc4)c3CC2)nc1 | -4.91 | 0 | 2.79 | 8.34 | -2.83 | 5.41 | 22.7 | -21 | 2.16 | 7.69 | 3.65
8 | c1cnc2c(c1)cc(C1CCOCC1)n2CCN1CCOCC1 | -3.29 | 14.9 | 13.1 | -5.49 | 0.79 | -1.62 | 12.5 | 4.82 | 3.23 | 11.7 | -12.6
9 | NC(=O)c1csc(C(=O)N2CCCC(n3ccnc3)C2)c1 (stereo not given) | -5.24 | 3.8 | 5.04 | 3 | 2.56 | 1.5 | 7.72 | -1.55 | 4.17 | 15.2 | -9.55
10 | Cc1nn(C)c(C)c1C1CCCN1Cc1cccc(C(N)=O)c1 (stereo not given) | 2.51 | 0 | -3.2 | 12.2 | -4.63 | 3.04 | 9.26 | 8.29 | 2.46 | -1.27 | 0.624
